Assay [1] is described as follows: HepG2 liver cancer cell viability effects, profiling panel, resazurin fluorescence, 24 h, PK04 Diversity Set (AID 1172). To be noted: higher = more signal. (In general: Alamar Blue is a resazurin reagent that responds to reducing activity.)
A short description of assay [2]: basal S. cerevisiae growth modulation, no modifier, primary screen, OD600, strain BY4716, 24 h, basal condition (AID 1173). Particulars: OD600, 24 h, higher = more signal, called active from +8 up or from −8 down.
Assay [3] in a line: MM1S myeloma cell viability, profiling panel, resazurin fluorescence, basal, 24 h, PK04 Diversity Set (AID 1174). To be noted: higher = more signal, called active from +8 up or from −8 down.
In assay [4] the target is Dihydroorotate dehydrogenase (quinone), mitochondrial (Plasmodium falciparum (isolate 3D7)) (UniProt Q08210). The assay can be described thus: PfDHODH enzyme inhibitors, primary screen, biochemical, C-terminal His tag, absorbance 600 nm (AID 1175).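 Also: recombinant parasite enzyme with a five histidine tag at its C terminus.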 Particulars: DCIP absorbance 600 nm, higher = more signal, called active from +8 up or from −8 down.
Chain of Dihydroorotate dehydrogenase (quinone), mitochondrial (Plasmodium falciparum (isolate 3D7)) (Q08210 whole entry, looked up): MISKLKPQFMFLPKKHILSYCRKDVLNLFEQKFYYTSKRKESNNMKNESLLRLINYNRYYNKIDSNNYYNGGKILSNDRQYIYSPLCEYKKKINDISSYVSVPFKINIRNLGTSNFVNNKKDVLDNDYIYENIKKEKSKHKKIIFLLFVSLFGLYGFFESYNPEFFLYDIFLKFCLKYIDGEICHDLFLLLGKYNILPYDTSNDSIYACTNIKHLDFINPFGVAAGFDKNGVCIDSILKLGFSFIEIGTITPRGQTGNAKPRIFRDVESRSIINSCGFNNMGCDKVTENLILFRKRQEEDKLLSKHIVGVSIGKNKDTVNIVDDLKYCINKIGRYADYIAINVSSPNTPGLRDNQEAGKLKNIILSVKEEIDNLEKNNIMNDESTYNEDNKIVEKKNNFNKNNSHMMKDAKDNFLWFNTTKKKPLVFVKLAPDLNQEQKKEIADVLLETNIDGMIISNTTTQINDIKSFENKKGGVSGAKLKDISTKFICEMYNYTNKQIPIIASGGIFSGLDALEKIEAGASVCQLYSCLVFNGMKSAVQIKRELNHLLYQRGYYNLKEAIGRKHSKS
Assay [5] is described as follows: S. cerevisiae RM11-1a growth modifiers, primary screen, strain RM11-1a, OD600, basal, 24 h (AID 1177).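 Also: cultures grown under basal conditions with no added stressor.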 To be noted: OD600, 24 h, higher = more signal, called active from +8 up or from −8 down.
A short description of assay [6]: E. coli acrAB mutant growth effects, primary screen, E. coli filamentation inducers, strain DRC39, OD650, 24 h (AID 1178).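 Also: growth measured as culture turbidity by optical density at 650 nm.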 To be noted: higher = more signal, called active from +8 up or from −8 down.
Assay [7] is described as follows: E. coli acrAB mutant growth effects, primary screen, E. coli filamentation inducers, strain DRC39, OD650, 48 h (AID 1179).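 Also: screen aims at cell division blockers that make cells filament.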 To be noted: E. coli DRC39 delta-acrAB growth, higher = more signal, called active from +8 up or from −8 down.
Assay [8] is described as follows: RPMI8226 myeloma cell viability, profiling panel, resazurin fluorescence, basal, 24 h, PK04 Diversity Set (AID 1180).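 Also: RPMI8826 multiple myeloma cell line at 5000 cells per well.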 Particulars: higher = more signal.
Assay [9] concerns the target E3 ubiquitin-protein ligase XIAP (Homo sapiens) (UniProt P98170). The assay can be described thus: XIAP binders, primary screen, biophysical, small-molecule microarray, fluorescence 635 nm (AID 1181).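 Also: score merges 667 nm emission and signal to noise over triplicate slides.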 Particulars: small-molecule microarray binding, higher = more signal.
Assay [10] deals with XIP peptide (Xip251-270) binding. The assay is described as follows: small-molecule binders of XIP peptide, primary screen, biochemical, small-molecule microarray, fluorescence 635/667 nm, 0.1 µg/mL protein (AID 1182). To be noted: fluorescent protein binding, 635 nm, higher = more signal, called active from +8 up or from −8 down.
The subject of assay [11] is XIP peptide (Xip251-270). The assay is described as follows: small-molecule binders of XIP peptide, primary screen, biochemical, small-molecule microarray, fluorescence 635/667 nm, 0.5 µg/mL protein (AID 1183). To be noted: small-molecule microarray binding, fluorescence 635 nm; higher = more signal.
Assay [12] can be described thus: Plasmodium falciparum growth inhibition, primary screen, strain 3D7, DAPI fluorescence, 100 nL (AID 1184).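 Also: parasites grown inside human red blood cells in medium with human serum.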 To be noted: P. falciparum 3D7 growth, 3 d, higher = more signal.
The target of assay [13] is Homeobox protein Hox-A13 (Mus musculus) (UniProt Q62424). The assay is described as follows: inhibitors of HoxA13-DNA binding, primary screen, biochemical, fluorescence polarization, labeled oligonucleotide (AID 1185). To be noted: 15 min, higher = more signal, called active from +8 up or from −8 down. A general note: In fluorescence polarisation assays a small probe gives low polarisation when free and higher when bound to something large.
Chain of Homeobox protein Hox-A13 (Mus musculus) (Q62424 whole entry, looked up): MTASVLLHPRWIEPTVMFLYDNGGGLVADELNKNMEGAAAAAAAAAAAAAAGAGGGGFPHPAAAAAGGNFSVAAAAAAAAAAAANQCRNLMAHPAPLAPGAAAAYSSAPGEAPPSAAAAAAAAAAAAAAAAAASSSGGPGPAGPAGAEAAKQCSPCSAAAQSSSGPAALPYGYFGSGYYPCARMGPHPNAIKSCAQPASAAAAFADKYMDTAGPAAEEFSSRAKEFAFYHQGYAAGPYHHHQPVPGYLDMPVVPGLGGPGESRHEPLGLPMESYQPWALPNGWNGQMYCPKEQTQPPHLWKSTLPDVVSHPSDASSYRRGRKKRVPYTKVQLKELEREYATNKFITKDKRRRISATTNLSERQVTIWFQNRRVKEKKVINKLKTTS

The nature of assay [14]: inhibitors of hydroxyurea-induced Chk1 phosphorylation, primary screen, imaging, HeLa, phospho-Chk1 antibody, percent positive cells (AID 1186). To be noted: hydroxyurea-induced phospho-Chk1 immunofluorescence imaging, higher = more signal.
Assay [15] can be described thus: inhibitors of hydroxyurea-induced Chk1 phosphorylation, primary screen, imaging, HeLa, phospho-Chk1 nuclear intensity (AID 1187). Particulars: hydroxyurea-induced phospho-Chk1 immunofluorescence imaging, higher = more signal.

Calls of active or inactive are those of the source. Unless noted, no rule for the calls is given here.

Chain of E3 ubiquitin-protein ligase XIAP (Homo sapiens) (P98170 whole entry, looked up): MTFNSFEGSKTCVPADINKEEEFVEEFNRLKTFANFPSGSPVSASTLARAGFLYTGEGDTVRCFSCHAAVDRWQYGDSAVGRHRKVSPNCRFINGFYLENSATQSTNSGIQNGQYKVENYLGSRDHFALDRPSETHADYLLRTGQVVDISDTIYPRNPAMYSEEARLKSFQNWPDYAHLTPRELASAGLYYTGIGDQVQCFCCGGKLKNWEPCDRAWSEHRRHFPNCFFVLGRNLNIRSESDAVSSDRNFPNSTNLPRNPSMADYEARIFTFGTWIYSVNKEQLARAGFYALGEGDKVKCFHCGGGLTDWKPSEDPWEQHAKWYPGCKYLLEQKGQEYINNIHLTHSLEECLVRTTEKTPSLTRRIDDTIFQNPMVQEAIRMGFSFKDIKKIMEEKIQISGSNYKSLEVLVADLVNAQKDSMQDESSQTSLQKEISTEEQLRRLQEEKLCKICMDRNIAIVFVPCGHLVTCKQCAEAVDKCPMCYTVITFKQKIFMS

Regarding `O=C1OCCC=C[C@H]2OC34C=CCN(Cc5ccccc5)C(=O)[C@H]3N(CCO)C(=O)[C@@H]4C12` (stereo not given in full), the z-score was -0.21 in [1]; -1.5 (inactive) in [2]; 0.768 (inactive) in [3]; -2.28 (inactive) in assay [5]; 1.27 (inactive) in [6]; 0.627 (inactive) in assay [7]. Besides, the z-score is 0.47 in [8]; -1.92 in assay [12]; -2.7 (inactive) in assay [13]; -0.618 (inactive) in assay [14]; -0.732 (inactive) in assay [15]. In addition, the composite z-score in assay [4] was -1.19 (inactive); in assay [9] it was -0.569; in assay [10], -0.525 (inactive); in assay [11], -1.24.

For `CCCC[C@H]1OB(O)C[C@H]2C1=C(COC)C[C@H]1C(=O)N(Cc3ccccc3)C(=O)[C@H]12`, the z-score was 1.13 in [1]; -3.65 (inactive) in assay [2]; 0.518 (inactive) in assay [3]; -1.67 (inactive) in assay [5]; 2.53 (inactive) in [6]; 0.942 (inactive) in assay [7]. Moreover, the z-score in assay [8] was 0.283; in assay [12], -0.386; in assay [13], -6.5 (inactive); in assay [14], -0.669 (inactive); in assay [15], -0.331 (inactive). The composite z-score in [4] was 0.282 (inactive); in assay [9] it was -0.12; in assay [10], 0.2 (inactive); in assay [11], 0.0845.

On to `C=CCC(OC(C)=O)[C@@H]1[C@@H](N(Cc2cc3ccccc3o2)C(=O)c2ccc(C)cc2)c2cc(OCCCO)ccc2N1C(=O)c1ccc2ccccc2n1` (stereo not given in full), for which the z-score in [1] is 1.8; in assay [2], -0.934 (inactive); in [3], 1.37 (inactive); in assay [5], -0.0157 (inactive); in assay [6] it was 1.74 (inactive); in assay [7], 1.42 (inactive). For the same compound, the z-score in [8] was 0.585; in [12], -0.863; in [13], -1.79 (inactive); in assay [14] it was 0.347 (inactive); in [15], 0.295 (inactive). Besides, the composite z-score was 0.309 (inactive) in [4], 0.437 in assay [9], 0.167 (inactive) in assay [10] and -0.442 in assay [11].

In the case of `O=C1c2ccccc2[C@](Cc2ccccc2I)(C(=O)O)[C@H](c2ccc(CO)cc2)N1C1CCCCC1`, the z-score in [1] is -0.221; in assay [2] it was -1.14 (inactive); in assay [3], 1.8 (inactive); in assay [5], -1.05 (inactive); in assay [6], 0.938 (inactive); in assay [7], 0.832 (inactive). Besides, the z-score in assay [8] is 1.36; in [12], -1.49; in assay [13] it was -2.96 (inactive); in assay [14] it was -0.225 (inactive); in assay [15] it was -0.395 (inactive). Moreover, the composite z-score is -0.0088 (inactive) in assay [4], 0.0225 in assay [9], 1.87 (inactive) in assay [10] and 0.734 in assay [11].

With `CC(C)(C)OC(=O)CC[C@]1(C(=O)NCCN2CCOCC2)N=C(c2ccc(OCCCO)cc2)O[C@H]1c1ccccc1CN=[N+]=[N-]`, the z-score in [1] was -0.0646; in assay [2] it was -1.56 (inactive); in assay [3], 1.07 (inactive); in [5], -1.36 (inactive); in assay [6], 1.16 (inactive); in [7], 0.277 (inactive). Also, the z-score in [8] is 1.38; in assay [12], -0.867; in assay [13], -4.75 (inactive); in [14], -0.593 (inactive); in [15] it was -0.6 (inactive). In addition, the composite z-score in assay [4] was -0.114 (inactive); in assay [9], 0.564; in [10], 1.16 (inactive); in assay [11], 0.58.

For the compound `C[N+](C)(C)CCCC[C@@H]1NC(=O)[C@H]2C[C@@H](C(=O)NCc3ccc(F)cc3)[C@@H](c3cccc(OCCO)c3)N2C1=O`, the z-score is 0.523 in assay [1]; -1.84 (inactive) in assay [2]; 1.33 (inactive) in assay [3]; -1.62 (inactive) in [5]; 0.765 (inactive) in assay [6]; 0.604 (inactive) in assay [7]. Also, the z-score is -0.0523 in assay [8]; 0.13 in assay [12]; -1.22 (inactive) in assay [13]; 0.06 (inactive) in assay [14]; 0.274 (inactive) in assay [15]. Also, the composite z-score was -0.347 (inactive) in [4], 0.245 in [9], 1.61 (inactive) in assay [10] and 0.675 in assay [11].

Regarding `Cc1ccc(S[C@]2(C(=O)NCCCN(C)C)CC(=O)N(C3CCCCC3)[C@@H]2c2ccc(CO)cc2I)cc1`, the z-score is -1.37 in assay [1]; -2.6 (inactive) in [2]; -7.69 (inactive) in assay [3]; 1.25 (inactive) in [5]; -0.0999 (inactive) in assay [6]; -0.737 (inactive) in assay [7]. In addition, the z-score is -5.11 in assay [8]; -1.65 in assay [12]; 0.756 (inactive) in [13]; -0.212 (inactive) in assay [14]; -0.074 (inactive) in [15]. The composite z-score was 0.895 (inactive) in assay [4], -0.0636 in assay [9], -0.605 (inactive) in [10] and -0.697 in assay [11].

The record behind these values is PubChem BioAssay.
